# Data published in ChEMBL document CHEMBL1157539, “Thousands of chemical starting points for antimalarial lead identification” (Nature, 2010).
# Over roughly 13,000 compounds, “IFI” has its median near 4; the highest 2% begin near 17. This is one part of a sample in which the highest values are shown more often than they occur.
# Assay: GSK_TCMDC: Inhibition Frequency Index (IFI). The number of non-kinase HTS assays where a compound showed > 50 % inhibition, expressed as a percentage of the number of such assays in which the compound was tested
# Format: functional
row,SMILES,IFI [%]
1,CCN(CC)CCN(Cc1ccc(-c2ccc(C(F)(F)F)cc2)cc1)C(=O)Cn1c(CCc2c(F)cccc2F)nc(=O)c2ccccc21,11.7
2,CCC[C@@H]([C@@H](CC1CCCCC1)C(=O)N[C@H](C(=O)Nc1nccc(N)n1)C(C)(C)C)N(O)C=O,2.86
3,NOCCCCOc1ccc(Cl)cc1,0
4,Nc1nccc2ccc(-c3ccc(Oc4ccccc4)cc3)cc12,20.7
5,O=C(Nc1ccc(-c2nc3ccccc3[nH]2)cc1)c1ccc(N2CCCC2)c([N+](=O)[O-])c1,0.99
6,COc1cc2nccc(Nc3ccc(OCc4ccc(NC(C)=O)cc4)cc3)c2cc1OC,5.84
7,Cc1cccc2nc(-c3cccc(-c4cccc(NC(=O)Cc5c[nH]cn5)c4)c3)[nH]c12,4.63
8,CC(C)(C(=O)Nc1ccc(C2CCC(NCC3CC3)CC2)c(Cl)c1)c1ccc(C(F)(F)F)cc1 (stereo not drawn),25
9,Cc1cccc2nc(-c3ccc(-c4ccc(NC(=O)Nc5ccsc5)cc4)cc3)[nH]c12,8
10,Cc1nn(CC(C)C)c2sc(C(=O)Nc3nc(-c4ccccn4)cs3)cc12,10
11,CCSc1ccc(C)cc1CON1C(N)=NC(N)=NC1(C)C,6.34
12,COc1ccc2nc(C)cc(NCc3cccc4ccccc34)c2c1,1.46
13,NC(=O)c1ccccc1Nc1nc(Nc2cc[nH]n2)ncc1Cl,0
14,O=c1c2ccc(F)cc2sn1-c1ccc(Cl)cc1,23.9
15,CN(Cc1cccc(F)c1)C1CCN(c2cc(NC(=O)c3ccc(F)cc3)ccn2)CC1,0
16,COc1c(CCNCCCCNCCc2cc(Cl)c3ccccc3c2OC)cc(Cl)c2ccccc12,19
17,CCC(C)(C)c1ccc(S(=O)(=O)Nc2ccc(Cl)c(OCCN3CCCCC3)c2)cc1,43.1
18,C#CCNCc1ccc(-c2ccc(-c3nc4cc(C(F)(F)F)ccc4[nH]3)s2)cc1,8.82
19,COc1ccc(N(c2nc(-c3cc(Cl)ccc3Cl)cs2)C2CCNC2)cc1 (stereo not drawn),20
20,COc1cc(CNCCCCCCNCc2cc(OC)cc3ccccc23)c2ccccc2c1,10.1
21,COc1cc(CNCCCCCCNCc2cc(OC)c3ccccc3c2OC)c(OC)c2ccccc12,17.3
22,Cc1cccc2nc(-c3cccc(-c4ccc(NC(=O)c5ccncc5)cc4)c3)[nH]c12,4.42
23,Cc1ccc(NC(=O)Nc2ccccc2)cc1-c1ccc(C(=O)Nc2ccncc2)cc1,25.7
24,CN(C)Cc1ccc(-c2cccc(Nc3nccc(NCC(O)c4ccccc4)n3)c2)cc1 (stereo not drawn),11.2

row,SMILES,IFI [%]
1,COc1ccc(CNC(=O)Nc2cc3cc(-c4ccc(CN5CCCC5)cc4)ccc3n3c(C)nnc23)cc1,13.5
2,CCN(CC)CCCCCNc1c2ccc(Cl)cc2nc2ccc(OC)cc12,8.03
3,O=C(C=Cc1ccc(Cl)c(Cl)c1)NCCCCCN1CCCC(CCCNS(=O)(=O)c2cccc3cccnc23)C1 (stereo not drawn),5.8
4,Cc1ccccc1CN1CCCN(Cc2ccc(C(=O)Nc3ccc(Cl)cc3)cc2)CC1,10.2
5,N=C(NCc1ccc(O)cc1)Nc1nc(-c2ccc(OCCCn3ccnc3)cc2)cs1,6.47
6,CC(C)(C)c1cc([N+](=O)[O-])cc(C(=O)Nc2ccccc2C(F)(F)F)c1O,22.7
7,COc1cc(NCC(C)CNCc2cn(Cc3ccccc3)c3ccccc23)nc2ccccc12 (stereo not drawn),7.19
8,CN1CCN(CCNc2c3ccccc3nc3c2ccc2ccccc23)CC1,6.99
9,CNc1ccc(CNCc2ccc(-c3ccc(-c4nc5cc(C(F)(F)F)ccc5[nH]4)cc3)cc2)cc1,14.1
10,Cc1cccc2nc(-c3cccc(-c4ccc(NC(=O)Nc5ccc(Cl)c(Cl)c5)cc4)c3)[nH]c12,7.07
11,CC(=NNC(=N)N)c1ccc2c(c1)Cc1ccccc1-2,7.19
12,O=C(/C=C/c1ccccc1Cl)Nc1ccc(Br)c(OCCN2CCCCC2)c1,5.52
13,CN(Cc1cccc(F)c1)C1CCN(c2cc(NC(=O)c3cccc(F)c3)ccn2)CC1,0
14,CC(C)(C)c1ccc(NC(=O)c2ccc(CN3CCCN(Cc4cccc(Cl)c4)CC3)cc2)cc1,17.2
15,O=S(=O)(c1ccccc1)n1ccc2cc(Nc3ncnc4cc(C#C[C@H]5CCCN5)sc34)ccc21,8.57
16,Cc1ccc2c(=O)cc(CCc3cccc(F)c3F)n(CC(=O)N(Cc3ccc(-c4ccc(C(F)(F)F)cc4)cc3)C3CCN(C)CC3)c2n1,8.51
17,CN(C)c1ccc(CN2CCC(CNC(=O)c3cc(-c4cccc(F)c4)cs3)C2)cc1 (stereo not drawn),6.12
18,CCOc1cc(OCC)c2ccccc2c1CNCCCCCCNCc1c(OCC)cc(OCC)c2ccccc12,16
19,CCN(CC)CCCNc1ncc2c(-c3ccc(NC(=O)Nc4cc(C(F)(F)F)ccc4F)cc3)nn(C)c2n1,10.8
20,CC(C)(C(=O)Nc1ccc(N2CCC3(CCCN(CC4CC4)C3)CC2)c(Cl)c1)c1cccc(C(F)(F)F)c1,6.67
21,Cc1nnc2sc(-c3cccc(NC(=O)c4ccc(N5CCCCC5)c([N+](=O)[O-])c4)c3)nn12,1.47
22,COc1cc2nc(N3CCC(CNCc4ccc(-c5ccc(C(F)(F)F)cc5)cc4)CC3)nc(N)c2cc1OC,17.1
23,Cc1ccc(NC(=O)c2ccc(N3CCN(c4ccncc4)CC3)cc2)cc1F,6.9
24,CCOc1cc(CNCCCCCCNCc2cc(OCC)c(OCC)c3ccccc23)c2ccccc2c1OCC,18.8

row,SMILES,IFI [%]
1,COc1cccc2c(N/N=C/c3ccccc3[N+](=O)[O-])ccnc12,3.62
2,CC(C)N1CCC(N(Cc2ccc(-c3ccc(C(F)(F)F)cc3)cc2)C(=O)Cn2c(CCc3cccc(F)c3F)nc(=O)c3cccnc32)CC1,16.1
3,CCC1CN2CCc3c([nH]c4ccccc34)[C@@H]2C[C@@H]1CC1NCCc2cc(OC)c(OC)cc21 (stereo partly drawn),8.33
4,COc1ccc(CC2(c3ccc(F)cc3)N=C(N)N(CCCc3ccccc3)C2=O)cc1 (stereo not drawn),16.7
5,Cc1cccc2nc(-c3ccc(-c4ccc(CNCc5ccc(CN)cc5)cc4)s3)[nH]c12,11.9
6,CC(N)(Cc1ccc(O)cc1)c1nnn[nH]1 (stereo not drawn),0
7,NS(=O)(=O)c1cccc(Nc2nc(N[C@@H]3CCNC3)nc3cc[nH]c(=O)c23)c1,18.2
8,COc1ccc2c(NN=Cc3ccc(N(C)C)cc3)ccnc2c1,5.8
9,O=S(=O)(Nc1cccc(CCN2CCCCC2CCN2CCCC2)c1)c1ccc(Oc2ccccc2)cc1 (stereo not drawn),17.5
10,CC(C)(C)c1cc(Cl)cc(C(=O)Nc2cc([N+](=O)[O-])ccc2Cl)c1O,13.7
11,COc1cc(C(=O)N2CCOC(CCN3CCC[C@H]3C(=O)Nc3ccccc3)(c3ccc(Cl)c(Cl)c3)C2)cc(OC)c1OC (stereo partly drawn),4.83
12,C[C@H]1CN(Cc2ccc(-c3cccc(CNC(=O)c4cccc(C(=O)c5ccc(Cl)c(Cl)c5)c4)c3)s2)CCN1,16.2
13,Cc1cc(NC2CCN(Cc3ccccc3)CC2)nc(NCCCCc2ccccc2)n1,10.6
14,Nc1nc(N)c2cc(C(F)(F)F)ccc2n1,1.65
15,COc1ccc(CC2(c3ccc(F)cc3)N=C(N)N(CCCc3ccc(F)c(F)c3)C2=O)cc1 (stereo not drawn),20
16,CC(C)(C(=O)Nc1ccc(C2CCC(NCC3CC3)CC2)c(Cl)c1)c1cccc(OC(F)F)c1 (stereo not drawn),23.4
17,CC(C)COc1ccc(Cl)cc1Cc1ccc(-c2nc3ccc(C(F)(F)F)cc3[nH]2)o1,11.3
18,CNC(=O)c1cnc(Nc2ccc(N3CCN(C)CC3)cc2)nc1Nc1cccc(OC)c1,4.48
19,Cc1cc(N[C@@H](Cc2ccccc2)C(=O)NCc2cccc(F)c2)nc(NCCc2cccs2)n1,12.8
20,COc1c(CNCCCCCCNCc2cc(Cl)c3ccccc3c2OC)cc(Cl)c2ccccc12,19.4
21,COc1ccc(CNC2CCN(C)CC2)cc1-c1cccc(S(=O)(=O)NCc2ccccc2)c1,11
22,CCNc1cc(C(=O)N[C@@H](Cc2ccccc2)[C@H](O)CNC(C)Cc2cccc(Cl)c2)cc(N2CCCCS2(=O)=O)c1 (stereo partly drawn),4.9
23,CC(C)COc1ccc(Cl)cc1Cc1ccc(-c2nc3c(F)cccc3[nH]2)o1,15.5
24,CCCCCCN1CCCN(Cc2ccc(C(=O)Nc3ccc(Cl)cc3)cc2)CC1,15.2

row,SMILES,IFI [%]
1,COc1cc(NCC(O)CNc2cc(OC)c3ccccc3n2)nc2ccccc12,8.51
2,C[C@@H](C(N)=O)N1CCCCC1c1ccc(OCc2cccc(F)c2)cc1 (stereo partly drawn),33.8
3,Cc1ccc(-n2c(Sc3ncnc4sccc34)nnc2N2CCCC2)cc1,6.06
4,Cc1ccc(NC(=O)Nc2cccc(Cl)c2)cc1-c1ccc(C(=O)Nc2ccncc2)cc1,25.4
5,O=S(=O)(Nc1cccc(CCN2CCCCC2CCN2CCCC2)c1)c1ccc(-c2ccccc2)cc1 (stereo not drawn),14.5
6,CCN(CC)/C(=N\CCCCCC/N=C(\NC(=N)c1ccc(Cl)cc1)N(CC)CC)NC(=N)c1ccc(Cl)cc1,12.2
7,CC(C)C1=C[C@H]2C[C@]3(C4OCCO4)[C@@H]4CC[C@@H](C)[C@H]4C[C@@]2(COCc2cccc(C#N)c2)[C@]13C(=O)OC(c1ccccc1)c1ccccc1,2.33
8,CCN1CCC(N(Cc2ccc(-c3ccc(C(F)(F)F)cc3)cc2)C(=O)Cn2c(SCc3cccc(F)c3F)cc(=O)c3ccccc32)C1 (stereo not drawn),7.14
9,O=C(/C=C/C=C/c1ccc(Cl)c(Cl)c1)NCCCCCN1CCCC2CCCCC21 (stereo not drawn),5.19
10,Cc1ccc2[nH]c(NC#N)nc2c1,0
11,COc1ccc2nc(C)cc(N/N=C/c3cccc([N+](=O)[O-])c3)c2c1,1.42
12,ON=C1c2cc(OCCN3CCCCC3)c(Cl)cc2-c2cc(Cl)c(OCCN3CCCCC3)cc21,9.42
13,COc1ccc(COc2cc(NCCCN)nc3ccccc23)cc1,0
14,Nc1ccc(-c2ccc3ccnc(N)c3c2)cc1,9.09
15,CNc1ccc(CNCc2cccc(-c3ccc(-c4nc5cc(C(F)(F)F)ccc5[nH]4)cc3)c2)cc1,18.8
16,CC1CCN(Cc2cccc(C(=O)NCc3ccc(F)c(-c4cccc(CN5CCN[C@@H](C)C5)c4)c3)c2)CC1,5.04
17,COc1cc(NCCCNC(=O)c2ccc(Cl)c(Cl)c2)nc2ccccc12,12.5
18,Cc1nc(Nc2ccc(F)cc2)nc(N2CCc3cc(O)ccc3C2C)c1C (stereo not drawn),8.63
19,O=C(NC(Nc1ccc([N+](=O)[O-])cc1)C(Cl)(Cl)Cl)c1cccc(Cl)c1 (stereo not drawn),13.9
20,Cc1[nH]c(C)c(-c2csc3ccccc23)c(=O)c1Cl,0
21,O=C(CNCC1CCCCC1)Nc1cc(C(F)(F)F)ccc1Cl,4.23
